The whole screen tested about 320,000 compounds, of which about 2,100 (0.66%) were called active. Roughly 53% stayed inconclusive and do not appear here. The call rests on the fitted dose curve; in most records, active means well fitted inhibition curve with a large enough effect in the signal ratio, with a control signal flat (not every such curve was filed as active); inconclusive means small, poorly fitted or top-dose-only effect, or effect the other way, or a change in a side signal; inactive means flat fitted curve, though single readings scatter; the % refers to the signal ratio. For the sample, actives were picked, then their nearest neighbours and some compounds at random.
Potency means the concentration at half of the fitted maximal effect.

This test is described as follows: qHTS Assay for Lipid Storage Modulators in Drosophila S3 Cells.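 On cell number change: cells counted by Cell Tracker Red CMTPX staining in the red channel.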 On lipid storage change, negative = inhibition: on the % scale 0 is the no-effect control and ±100 the full control effect. The conditions noted are these: BODIPY lipid droplet fluorescence, 18-24 h, cells fed with added oleic acid; cell number change: measured here: cell count max response; series mostly up to 46.1 µM. A digest of the protocol: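 Drosophila S3 cells loaded with oleic acid (400 uM, as added) and compounds at several concentrations; lipid droplets imaged by 488-nm laser-scanning cytometry, 500–530 nm intensity and object ratio to cell channel. Percent activity normalized to 20 uM Triacsin C.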
Take `COC(=O)Nc1ccc(Cn2cc(C(F)(F)F)ccc2=O)cc1`: the Potency result was “inactive” and the cell number change was 17.3%.

Consider `Cc1cc(/C=N/N2CCN(C)CC2)c(C)n1-c1ccccc1F`, for which the Potency entry is “inactive”. `O=C(O)c1ccccc1C(=O)NNc1ccc(Cl)cc1`: the Potency result is “inactive” and the cell number change was 6.32%. With `CCN1C(=O)/C(=C2\SC(N3CCCCC3)=NC2=O)c2ccccc21`, the Potency result is “inactive” and the cell number change worked out at -29.3%.

Turning to `COc1ccc([N+](=O)[O-])cc1NCC(=O)Nc1cc(S(=O)(=O)N2CCCCC2)ccc1C`, the Potency is 16.4 µM (active) and the cell number change was -23.1%. On to `CC(C)N1C/C(=C/c2ccsc2)C(=O)/C(=C/c2ccsc2)C1`, for which the Potency is 14.6 µM (active) and the cell number change was -15.9%. For `COc1ccc(CNC(=O)OCCN2CCN(S(=O)(=O)c3ccc(C)cc3)CCC2=O)cc1`, the Potency entry is “inactive” and the cell number change stood at 22.9%. `O=C1NC2(CCCCC2)Cc2ccccc21`: the Potency result was “inactive” and the cell number change was 2.36%. As for `COCCNC(=O)C(C)Oc1ccccc1` (stereo unspecified), the Potency result is “inactive” and the cell number change was 20.2%. On to `CCOCCCNC(=O)C1CCCN1C(=O)Nc1ccccc1[N+](=O)[O-]` (stereo unspecified), for which the Potency result is “inactive” and the cell number change is 3.63%. For `COC(=O)C1=NN(C(C)(C)CC(C)=O)C2C(=O)N(C3CCCCC3)C(=O)C12` (stereo unspecified), the Potency entry was “inactive” and the cell number change was -0.806%. With `O=C(CSc1nccc(=O)[nH]1)Nc1ccc(N2CCOCC2)cc1`, the Potency result is “inactive” and the cell number change is 4.96%. For `Cc1nc(SCC(O)CCl)c([N+](=O)[O-])[nH]1` (stereo unspecified), the Potency entry was “inactive” and the cell number change is 21.1%. On to `COc1cc(C(=O)NCC(=O)NC(C)CCc2ccccc2)cc(OC)c1OC` (stereo unspecified), for which the Potency entry was “inactive” and the cell number change is -6.74%. `O=C(N/N=C/c1nn(-c2ccccc2)cc1-c1ccc(Cl)cc1)c1ccncc1`: the Potency result was “inactive” and the cell number change turned out to be 11.9%. `COc1ccc(/C(C)=C2\SC(=S)N(CCC(=O)O)C2=O)cc1`: the Potency is 16.4 µM (active) and the cell number change was 7.05%. The corresponding values for `COc1ccc(C(=O)/C=C/c2ccccc2)c(OC)c1` are “inactive” and 16.5%.

Consider `O=C(Nc1ccc(NC(=O)c2ccc(Cl)cc2Cl)cc1)c1ccc2c(c1)OCO2`, for which the Potency is 16.4 µM (active) and the cell number change is -0.901%. For `Cc1ccc[n+](CC(=O)c2ccc(Cl)cc2)c1` the same measures were “inactive” and 2.36%. With `COc1cc(C#N)ccc1OCC(=O)NCc1cccs1`, the Potency result was “inactive”. Consider `COc1ccc(/C=N\Nc2ccccc2[N+](=O)[O-])c(C(=O)O)c1OC`, for which the Potency entry is “inactive” and the cell number change is 2.19%. The corresponding values for `CCCNC(=S)Nc1ccc(Cl)cc1C` are “inactive” and -19.9%. For `Cc1ccc(CSCC(=O)N(C)CC(=O)Nc2ccc(Cl)c(Cl)c2)cc1` the same measures were “inactive” and 1.04%. Turning to `Cc1nn(CCC(=O)N2CCN(S(=O)(=O)c3ccccc3)CC2)c(C)c1C`, the Potency entry was “inactive” and the cell number change is 24.4%. Take `Cc1ccc(OCC(O)CN2CCN(CCO)CC2)c(C)c1` (stereo unspecified): the Potency entry is “inactive” and the cell number change was 3.63%. `CCOc1cc(C(=O)N2CCC(CC3CC(c4cccc(Br)c4)=NO3)(C(=O)NCC3CCCCC3)CC2)cc(OCC)c1OCC` (stereo unspecified): the Potency was 2.06 µM (active) and the cell number change is 23.9%. Turning to `O=C(Nc1cccc(NC(=O)c2ccc(Br)o2)c1)c1ccccc1`, the Potency entry is “inactive” and the cell number change was -12.9%. With `Nc1cccnc1Sc1cccc(Cl)c1`, the Potency entry was “inactive” and the cell number change came to -17.5%. The corresponding values for `CCC(C)(C)NC(=O)C(c1ccc(OC)cc1)N(C(=O)CCC(=O)Nc1cc(C)on1)C1CC1` (stereo unspecified) are “inactive” and -1.32%.

Turning to `O=C(Cc1ccc(Cl)c(Cl)c1)Nc1ccc(S(=O)(=O)Nc2ncccn2)cc1`, the Potency entry was “inactive” and the cell number change is 8.75%. Take `CCOC(=O)C(O)(CC(=O)Nc1cc(F)ccc1C)C(F)(F)F` (stereo unspecified): the Potency result is “inactive” and the cell number change is 6.77%.

Turning to `O=C1/C(=C\c2cccnc2)CN(Cc2ccccc2)C/C1=C\c1cccnc1`, the Potency is 2.31 µM (active) and the cell number change is -26.3%.

Turning to `CSc1cc(C)n(-c2ccc(Cl)cc2)c(=S)c1C(C)=O`, the Potency entry is “inactive” and the cell number change is 5.69%. Turning to `CCCN(CC(=O)Nc1ccccc1OC)C(=O)CCC(=O)c1ccc(F)cc1`, the Potency was 0.82 µM (active) and the cell number change is -6.3%.

Turning to `O=C(COC(=O)CCN=C1NS(=O)(=O)c2ccccc21)NNC(=O)c1ccccc1`, the cell number change is -17.2% and the lipid storage change, negative = inhibition is -1.99% [at 0.0737 µM] (inactive).

Turning to `CCOc1ccc(N(CC(=O)NC2CC3CCC2C3)S(=O)(=O)c2ccccc2)cc1` (stereo unspecified), the Potency result was “inactive” and the cell number change was found to be 16.1%. As for `CCCn1c(SCC(=O)Nc2ccc(NC(C)=O)cc2)nc2c1c(=O)n(C)c(=O)n2C`, the Potency result is “inactive” and the cell number change was 7.69%. Take `CC1CN(S(=O)(=O)c2cccc(C(=O)Nc3ccccc3N3CCOCC3)c2)CC(C)O1` (stereo unspecified): the Potency entry was “inactive” and the cell number change was -20.3%. Take `COc1ccc(C(=O)NNC(=O)COc2ccc(Cl)cc2)c(OC)c1`: the Potency result is “inactive” and the cell number change is 4.95%. With `OCC1(CCOc2ccccc2)CCN(Cc2ccccc2OC(F)F)CC1`, the Potency result was “inactive” and the cell number change turned out to be 9.07%.

As for `CCn1c(C)c(C)c2cc(C(=O)NCCN3CCOCC3)ccc21`, the Potency result is “inactive” and the cell number change was -16.2%. For the compound `CCC(=O)Nc1cccc(NC(=O)c2cccc([N+](=O)[O-])c2)c1`, the Potency entry was “inactive” and the cell number change is 5.3%. `CCC(C)C(NC(=O)c1ccc(Cl)cc1)C(=O)O` (stereo unspecified): the Potency entry is “inactive” and the cell number change amounted to -1.98%.

For `CCCNc1nc(C)cc(-c2cc(C(=O)NCc3ccccc3)on2)n1`, the Potency entry is “inactive” and the cell number change is 1.8%. Take `CC(=O)C1=C(O)C(=O)N(CCc2c[nH]c3ccccc23)C1c1cccc(O)c1` (stereo unspecified): the Potency is 20.6 µM (active) and the cell number change was -19.8%.

For `Cc1coc2c(C)c3oc(=O)c(CCC(=O)NCCC(=O)O)c(C)c3cc12`, the Potency result is “inactive” and the cell number change was 7.91%. As to `Nc1nc(-c2ccccc2)c(-c2ccccc2)o1`, the Potency result is “inactive” and the cell number change was determined as 3.44%. As to `CCOC(=O)c1ccc(-c2ccc(/C=N/NC(=O)Cc3nnc(N)s3)o2)cc1`, the Potency entry is “inactive” and the cell number change was -10.3%. The corresponding values for `O=C1c2ccccc2C(=O)N1Cc1ccccn1` are “inactive” and -28%.

As to `CCOC(=O)c1c(-c2ccc(C)cc2)csc1NC(=O)C1CCCO1` (stereo unspecified), the Potency was 6.51 µM (active) and the cell number change came out at 11.7%. For `COc1ccc([N+](=O)[O-])cc1NC(=O)c1cccs1`, the Potency result was “inactive”. Take `CN(C)S(=O)(=O)c1ccc2c(c1)nc(CCC(=O)NCc1ccc(Cl)cc1)n2C`: the cell number change is -1.78% and the lipid storage change, negative = inhibition was -6.65% [at 9.22 µM] (inactive). As to `COc1cccc(C2=NOC(C(=O)Nc3ccc(OC)c(OC)c3)C2)c1` (stereo unspecified), the Potency was 11.6 µM (active).

For `O=C(/C=C/c1cccc([N+](=O)[O-])c1)NCCN1C(=O)S/C(=C\c2ccc(F)cc2)C1=O`, the Potency result is “inactive” and the cell number change stood at 13.9%. Take `CCC(=O)Nc1nc(C)c(-c2csc(Nc3cccc(O)c3)n2)s1`: the Potency is 29.1 µM (active) and the cell number change is -27%.

For the compound `COc1ccc(F)cc1S(=O)(=O)Nc1cccc(C(=O)O)c1`, the Potency result is “inactive”.

On to `OCCN1CCN(CCSc2ccccc2)CC1`, for which the Potency entry is “inactive” and the cell number change came out at 0.698%. Regarding `COc1ccc(/C=C/c2c([N+](=O)[O-])c(=O)n(C)c(=O)n2C)cc1OC`, the Potency entry was “inactive” and the cell number change is -10.8%. For the compound `Cn1cccc1/C=N/NC(=O)CSc1nc2ccccc2[nH]1`, the Potency entry was “inactive” and the cell number change was 5.5%. Regarding `CCCS(=O)(=O)c1nc(S(=O)(=O)c2ccc(C)cc2)c(N2CCC3(CC2)OCCO3)s1`, the Potency entry is “inactive” and the cell number change was -26.8%. With `CCN1CCc2c(sc(NC(=O)c3ccc(S(=O)(=O)N(C)CC4CCCO4)cc3)c2C(N)=O)C1` (stereo unspecified), the Potency is 2.91 µM (active) and the cell number change turned out to be -26.3%. Take `O=C(NCc1ccncc1)NC1CCCCC1`: the Potency result was “inactive” and the cell number change is 5.51%. As to `O=C(CSc1ccc(Cl)cc1)Nc1ncccn1`, the Potency result is “inactive” and the cell number change was 8.97%.

For `CCN(C(=O)CN1CCN(c2ccccc2)CC1)c1c(N)n(Cc2ccccc2)c(=O)[nH]c1=O`, the Potency is 13 µM (active) and the cell number change was found to be -21.7%.

Take `CC(=O)c1nn(-c2ccccc2)cc1C(=O)c1cccc(Br)c1`: the Potency entry was “inactive” and the cell number change was -13.3%. With `Cc1cccc2c1N(CCCOc1ccccc1)C(=O)C2=O`, the Potency entry was “inactive” and the cell number change is 4.6%. As for `NS(=O)(=O)c1ccc(NC(=O)Nc2ccc(Cl)cc2)cc1`, the Potency result is “inactive” and the cell number change was -17.6%. For `CSc1nc(=S)n(Cc2ccccc2)c(C)c1C(C)=O`, the Potency result was “inactive” and the cell number change was found to be 2.19%. For `O=[N+]([O-])c1cccc(/C=N/NS(=O)(=O)c2ccccc2)c1`, the Potency result was “inactive” and the cell number change was found to be -12.3%. As to `COc1cccc(C2=NOC(C(=O)N3CCN(Cc4ccccc4)CC3)C2)c1OC` (stereo unspecified), the Potency entry is “inactive” and the cell number change is -0.697%. `Cn1c(=O)c(=O)n(C)c2cc(S(=O)(=O)N3CCCCCC3)ccc21`: the Potency entry is “inactive” and the cell number change is 11.2%.

On to `O=C1c2ccccc2C(=O)N1Cc1ccccc1F`, for which the Potency was 29.1 µM (active) and the cell number change was 22.2%. `Oc1[nH]c2ccccc2c1N=Nc1ccc(F)cc1`: the Potency was 20.6 µM (active) and the cell number change amounted to -4.65%. As to `CCOC(=O)C1(Cc2cccc(Cl)c2)CCCN(C(=O)c2cn[nH]c2)C1` (stereo unspecified), the Potency entry was “inactive” and the cell number change is -11.4%. In the case of `Cc1ccc(C)c2[nH]c(=O)c(CCNC(=O)c3ccc(S(=O)(=O)N4CCCC4)cc3)cc12`, the Potency was 13 µM (active) and the cell number change is -19%. On to `Cc1ccsc1C(=O)Nc1ccc2c(c1)OCCO2`, for which the Potency entry was “inactive”. Regarding `C=CCN1C(=O)/C(=C\c2ccc(Cl)cc2)N=C1SCC(=O)NC1CCCCC1`, the Potency result was “inactive” and the cell number change is 1.87%.

`COc1ccccc1Cn1c(C)nc2ccccc21`: the Potency result was “inactive” and the cell number change is 10.6%. For the compound `COc1ccc(Br)cc1CN1CCCCCCC1`, the Potency result is “inactive” and the cell number change is 9.97%. `CCOC(=O)N1CCN(C(=O)CSCC(=O)Nc2nc(-c3ccccc3)cs2)CC1`: the Potency result is “inactive” and the cell number change is -8.7%. For `COc1ccc(OC)c(NC(=O)COC(=O)CN(C)S(=O)(=O)c2ccc(C)cc2)c1`, the Potency entry was “inactive” and the cell number change was 1.08%. In the case of `Cn1c(=O)c2sccc2n2c(CCCC(=O)N3CCCCC3)nnc12`, the Potency is 10.3 µM (active) and the cell number change is -19.4%. The corresponding values for `O=C(NCc1ccc2[nH]c3c(c2c1)CCCC3)c1ccc(S(=O)(=O)N2CCCCC2)cc1` are “inactive” and -10.5%. Turning to `CC(C)Sc1nc2c(cnn2-c2ccc(F)cc2)c(=O)[nH]1`, the Potency result was “inactive”. Regarding `COc1ccc(S(=O)(=O)N2CCN(c3nc4ccccc4nc3-n3nc(C)cc3C)CC2)cc1`, the Potency entry is “inactive” and the cell number change was -0.676%.

For `CCN(CC)S(=O)(=O)c1cc(NC(=O)CNc2cccc(S(=O)(=O)N3CCOCC3)c2)ccc1C`, the Potency is 2.06 µM (active) and the cell number change is -23.6%. For `O=C(NCc1ccncc1)C1CCN(S(=O)(=O)c2ccc(F)cc2)CC1` the same measures were “inactive” and 1.32%.

Consider `CCC(=O)Nc1ccc(NC(=O)CSc2nnnn2-c2ccc3c(c2)OCCO3)cc1`, for which the Potency result was “inactive” and the cell number change was 5.29%. Turning to `CCCC(=O)Nc1ccc(Cl)c(NC(=O)c2ccc([N+](=O)[O-])cc2Cl)c1`, the Potency result was “inactive” and the cell number change was 3.62%.

The record behind these values is PubChem BioAssay AID2685 (National Center for Advancing Translational Sciences (NCATS), 2010).
